# Compound activity (PubChem)
# Shown are actives, neighbours in structure and some others; about 1.5% of the full set was active somewhere.
# MLL AF4-AF9 inh: MLL-AF4/AF9 protein interaction inhibition | P42568 | AlphaScreen, biotin-AF4 peptide binding to FLAG-AF9 | inhibition, % at 10 µM | 350,000 tested, 0.47% active;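 active = every replicate reaching a set inhibition limit, whatever the replicate mean, cut at about 25% in these data; inconclusive = mean inhibition reaches that limit but some replicates miss it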;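 also: 0% = plate neutral control median and 100% = total signal loss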
# RAD52 anneal inh: blocks human RAD52 DNA annealing | recombinant RAD52 DNA annealing, FRET fluorescence | inhibition, % at 18.7 µM | 360,000 tested, 0.46% active | AID 651710;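 active = every replicate showing at least 50% inhibition; inconclusive = mean inhibition at least 50% but not in every replicate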
# Target sequence (P43351 whole entry, looked up): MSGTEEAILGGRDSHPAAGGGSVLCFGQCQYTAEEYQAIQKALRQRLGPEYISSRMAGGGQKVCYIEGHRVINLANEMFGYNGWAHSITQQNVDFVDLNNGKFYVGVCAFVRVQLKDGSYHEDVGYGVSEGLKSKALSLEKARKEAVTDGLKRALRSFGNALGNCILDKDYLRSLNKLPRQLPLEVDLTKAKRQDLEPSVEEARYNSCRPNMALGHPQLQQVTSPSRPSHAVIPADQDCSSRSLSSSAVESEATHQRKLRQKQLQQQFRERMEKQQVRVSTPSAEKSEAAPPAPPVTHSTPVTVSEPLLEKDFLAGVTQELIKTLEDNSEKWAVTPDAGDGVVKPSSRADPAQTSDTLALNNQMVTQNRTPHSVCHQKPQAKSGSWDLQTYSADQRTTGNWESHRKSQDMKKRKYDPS
# NSD2 inh: blocks human histone methyltransferase NSD2; AID 743445; NSD2 peptide methylation, AlphaScreen, 120 min; inhibition, % at 12.5 µM; O96028; 310,000 tested, 0.54% active; in the data active = inhibition above about 50%
# miR-122 sensor: inhibitors of miR-122 in Huh7 cells | 340,000 tested, 0.3% active | Huh7 miR-122 Renilla luciferase sensor, 48 h; neutral wells = 0, positive control = 100 | activation (reporter increase), % at 12.5 µM;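 active = mean replicate activation score at least 90 and every replicate individually at or above 90; inconclusive = only one of the two criteria met; inactive = neither criterion met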;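 also: higher luciferase means less miR-122 activity so hits act as miR-122 inhibitors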
# CASP6 VEID inh: caspase-6 (human) enzyme inhibition | P55212 | purified caspase-6, Z-VEID-R110 cleavage fluorescence | inhibition, % at 12.5 µM | 350,000 tested, 0.53% active;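 active = mean inhibition across replicates at least about 35%, with every replicate also reaching that limit, limit read from the data; inconclusive = only one of the two criteria met; inactive = neither criterion met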;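 also: 0% = median of neutral control wells and 100% = no fluorescence left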
# Target sequence (P55212 24-179 limits assumed): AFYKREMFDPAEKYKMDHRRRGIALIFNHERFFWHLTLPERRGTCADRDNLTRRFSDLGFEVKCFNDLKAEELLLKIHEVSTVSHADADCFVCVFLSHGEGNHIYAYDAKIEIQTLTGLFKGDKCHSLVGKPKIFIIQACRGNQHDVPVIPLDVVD
# Target sequence (P55212 194-293 limits assumed): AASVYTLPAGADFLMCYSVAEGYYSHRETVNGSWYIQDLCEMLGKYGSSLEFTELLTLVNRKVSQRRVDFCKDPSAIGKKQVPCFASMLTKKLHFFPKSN
# RAD52 DNA ctr: counter-screen for RAD52 inhibitors: DNA binding compounds; shares compounds with RAD52 anneal inh; AC50, µM; 1,000 tested, 8% active; Salmon sperm DNA/acridine orange FP displacement; AID 652128;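 active = fitted half-maximal concentration for signal loss at or below twice the highest dose tested, in every separate run, actives reach about 64 µM in these data; inconclusive = runs disagree, or flat partial signal loss, or poor fit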
# Starred values were filed as active, the others as inactive; i = inactive; ? = inconclusive; . = no result shown; [ ] = dose if it differs, or a comment.
SMILES,MLL AF4-AF9 inh,RAD52 anneal inh,NSD2 inh,miR-122 sensor,CASP6 VEID inh,RAD52 DNA ctr
CCS(=O)(=O)N1CCCCN2[C@H](C1)[C@@H](c1ccc(-c3ccccc3C)cc1)[C@@H]2CO,-6.5,-19.5,.,22.6[16.7 µM],2.6,.
CN1CCN(c2nc3cc(C(F)(F)F)ccc3n3cccc23)CC1,13.8,66.5*,.,3.9,.,i
CCCC#Cc1cnc2c(c1)C(=O)N([C@H](C)CO)C[C@@H](C)[C@H](CN(C)C(=O)c1ccc(F)cc1)O2,-1.5,12.8,.,-2.5[16.7 µM],-1.7,.
C[C@@H]1CN([C@@H](C)CO)S(=O)(=O)c2ccc(C#CC3CC3)cc2O[C@@H]1CN(C)C(=O)C1CCCCC1,.,.,.,-23.6[16.7 µM],.,.
O=C(N/C=C/c1ccco1)OCc1ccccc1,-2.4,-20.4,0.4,-0.1,3.0,.
COc1ccc(S(=O)(=O)Nc2ccc(N3CCOCC3)cc2)cc1,1.0,-10.7,3.1,0.7,-1.7,.
COc1ccc(C2NCCc3c2[nH]c2ccccc32)cc1COc1ccc(F)cc1 (configuration not stated),?,85.4*,6.8,.,-23.6,i
N#Cc1ccc(-c2ccc([C@H]3[C@H](CO)N4C(=O)CN(C(=O)C5CC5)C[C@@H]34)cc2)cc1,1.0,-1.2,.,.,-3.7,.
O=C(N[C@@H]1C=C[C@@H](CC(=O)N2CCCCC2)O[C@@H]1CO)c1cccc(F)c1,-16.8,8.7,.,.,-1.7,.
CN(C)CCCN(C(=O)c1ccco1)c1nc2ccc(Br)cc2s1,18.8,57.1*,.,-6.2,-8.4,i
C[C@H](CO)N1C[C@H](C)[C@@H](CN(C)S(C)(=O)=O)OCCCC[C@H](C)Oc2ccc(NC(=O)Nc3ccc(F)cc3)cc2C1=O,.,.,.,3.4[16.7 µM],.,.
CCCNC1=CC(=O)CC(C)(C)C1,4.4,97.6*,-0.9,.,-39.8,i
Cc1ccc(S(=O)(=O)N(C)C[C@H]2OCCCC[C@H](C)Oc3ccc(NC(=O)NC(C)C)cc3C(=O)N([C@@H](C)CO)C[C@@H]2C)cc1,1.2,-3.3,.,3.2[16.7 µM],-0.1,.
CCC(=O)Nc1ccc2c(c1)C(=O)N(C)[C@@H]1CC[C@H](CC(=O)NCC3CCCCC3)O[C@H]1CO2,0.1,-0.9,.,4.4[16.7 µM],-0.3,.
COc1ccc(/C=N/NC(=O)c2cc(OC)c(OC)c(OC)c2)cc1CN1CCc2cc(OC)c(OC)cc2C1C (configuration not stated),8.2,52.9*,2.7,.,-7.3,i
CCN(CCN(C)C)C(=O)c1ccc2c(c1NCCO)C(=O)c1ccccc1C2=O,17.1,57.7*,22.8,.,2.9,58.2µM*
CN1CCCN(c2cc(-c3ccc4ccccc4c3)nc3ccnn23)CC1,9.2,104.3*,.,-3.3,-54.8,i
C[C@H](CO)N1C[C@H](C)[C@@H](CN(C)Cc2ccccn2)Oc2cc(C3=CCCCC3)ccc2S1(=O)=O,9.5,12.7,.,49.1[16.7 µM],-1.6,.
COc1ccccc1C#Cc1ccc2c(c1)O[C@@H](CN(C)C(C)=O)[C@H](C)CN([C@@H](C)CO)S2(=O)=O,-1.9,-9.5,.,10.4[16.7 µM],5.3,.
Cc1nn(C)cc1NC(=O)C[C@H]1CC[C@@H]2[C@@H](COc3ccc(NC(=O)C(C)C)cc3C(=O)N2C)O1,.,.,.,-4.2[16.7 µM],.,.
N=c1n(CCN2CCCCC2)c2ccccc2n1CC(=O)c1cccc([N+](=O)[O-])c1,1.0,75.4*,.,-0.8,-3.0,i
COc1cccc(CNC(=O)C[C@@H]2C=C[C@@H](NS(=O)(=O)c3ccccc3OC)[C@H](CO)O2)c1,-0.8,-1.0,.,.,0.0,.
Cc1ccc(C)c(S(=O)(=O)NCCCn2ccnc2)c1,.,.,-0.4,2.7,.,.
COc1ccc2nc3cc(Cl)ccc3c(Nc3cc(CN4CCCC4)c(O)c(CN4CCCC4)c3)c2n1,47.0*,100.9*,.,-13.6,4.9,4.02µM*
COc1cc2c[n+](C)c3c4ccccc4ccc3c2cc1OC,-1.8,104.4*,15.2,-9.0,-20.1,?
SMILES,MLL AF4-AF9 inh,RAD52 anneal inh,NSD2 inh,miR-122 sensor,CASP6 VEID inh,RAD52 DNA ctr
Cc1ccc(C)c(OCC(O)CN2CCN(CCN3C(=O)c4cccc5cccc(c45)C3=O)CC2)c1 (configuration not stated),8.7,98.8*,-0.2,.,-2.2,i
CCC(=O)N1CC2(CCN(Cc3ccccc3Cl)CC2)c2c([nH]c3cc(OC)ccc23)[C@H]1CO,5.6,8.8,.,.,0.4,.
CSc1ccc2c(c1)C(N1CCN(C)CC1)Cc1ccc(F)cc1S2 (configuration not stated),.,50.6*,7.7,-3.4,-1.7,i
COc1ccc(S(=O)(=O)NC2CCCCCC2)c(OC)c1,-2.5,-4.6,-1.9,28.9,-4.0,.
Cc1cc(N2CCN(C)CC2)nc2ccc(NC(=S)NCCC(C)C)cc12,18.1,61.1*,8.6,-5.6,-14.7,i
FC(F)(F)c1ccc(CN2CCN(Cc3ccco3)CC2)cc1,1.9,97.4*,1.6,-6.7,1.6,i
CN(C)CCN(C)Cc1ccccc1Sc1cccc2ccccc12,36.3*,52.3*,19.2,6.0,-1.9,i
CCOC(=O)N1CCN(S(=O)(=O)c2ccc(C(=O)Nc3sc4c(c3C(=O)OC)CCN(C)C4)cc2)CC1,1.6,-76.5,1.3,-29.0,-21.7,.
O=C(NNS(=O)(=O)c1cccc(Cl)c1Cl)c1cccc(S(=O)(=O)N2CCOCC2)c1,-23.1,-8.8,-1.6,20.3,-1.9,.
OC(c1ccccc1)(c1ccccc1)C1CCN(CCCOc2ccccc2Cl)CC1,9.7,54.6*,.,.,-3.3,i
O=C(NCC1CCCCC1)C1(CC2CC(c3ccc(Cl)cc3)=NO2)CCNCC1 (configuration not stated),9.0,66.9*,.,-5.2,-1.1,i
Cc1ccc(Cn2c(N)c(S(=O)(=O)c3cccs3)c3nc4ccccc4nc32)cc1,.,.,-3.5,27.4,.,.
CC(C)NC(=O)Nc1ccc2c(c1)C(=O)N([C@H](C)CO)C[C@H](C)[C@H](CN(C)Cc1ccc(Cl)c(Cl)c1)OCCCC[C@H](C)O2,9.0,29.8,.,2.8[16.7 µM],1.2,.
Cc1cc(=O)[nH]c(SCC(=O)NCc2ccco2)n1,.,.,-3.9,-0.8,.,.
CC(C)NC(=O)N(C)C[C@H]1Oc2ccc(NC(=O)C3CCCCC3)cc2CC(=O)N([C@@H](C)CO)C[C@H]1C,-3.3,1.2,.,-6.5[16.7 µM],1.5,.
CCC(C)[C@H](N)c1cn([C@@H](Cc2cc3ccccc3[nH]2)C(=O)N2CCNCC2)nn1 (some centres not stated),29.9*,95.9*,.,.,-94.8,i
O=C(c1ccc(Cn2c(=S)[nH]c3ccc(N4CCOCC4)cc3c2=O)cc1)N1CCC(N2CCCCC2)CC1,7.6,87.2*,1.4,.,-2.1,i
NC(=O)NCC#Cc1ccc2c(c1)[C@]1(C(=O)N2)[C@H](c2ccc(O)cc2)N2[C@H](c3ccccc3)[C@H](c3ccccc3)OC(=O)[C@H]2[C@@H]1C(N)=O,2.7,21.0,.,.,-1.0,.
CN(C)Cc1c(OC(=O)c2ccc(N)cc2)ccc2ccccc12,-3.7,59.1*,-0.2,3.6,0.1,i
